From the supplement of paper PMC6555819

Legend:
Assay in all cases: PBM binding z-score (relative to random genomic background probes); higher = stronger binding; sequences stand for … in GC…GCGATTGACAGCGTAGAATGAAGG
[1] = test system: FXR:RXRa (NR concentration 270 nM, RXRa partner concentration 90 nM)
Method in brief: (§1)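 Each nuclear receptor dimer, without ligand, was incubated for 1 h on custom Agilent 4×180K protein-binding microarrays. Binding was detected with antibodies against each partner (one per run), and scanned fluorescence was regression-normalized. The binding z-scores are referenced to random human genomic background probes.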

[2] = test system: LXRa:RXRa (NR concentration 270 nM, RXRa partner concentration 90 nM)
Method in brief: as §1

[3] = test system: LXRa homodimer (NR concentration 270 nM)
Method in brief: as §1

[4] = test system: LXRb:RXRa (NR concentration 270 nM, RXRa partner concentration 90 nM)
Method in brief: as §1

[5] = test system: LXRb homodimer (NR concentration 270 nM)
Method in brief: as §1

[6] = test system: PPARa:RXRa (NR concentration 270 nM, RXRa partner concentration 90 nM)
Method in brief: as §1

[7] = test system: PPARg:RXRa (NR concentration 180 nM, RXRa partner concentration 90 nM)
Method in brief: as §1

[8] = test system: PPARg:RXRa 270nM:90nM, anti-RXR (NR concentration 270 nM, RXRa partner concentration 90 nM)
Method in brief: as §1

[9] = test system: PPARg:RXRa 30nM:10nM, anti-RXR (NR concentration 30 nM, RXRa partner concentration 10 nM)
Method in brief: as §1

[10] = test system: PPARg:RXRa 90nM:30nM, anti-RXR (NR concentration 90 nM, RXRa partner concentration 30 nM)
Method in brief: as §1

Sequence	PBM binding z-score [1]	PBM binding z-score [2]	PBM binding z-score [3]	PBM binding z-score [4]	PBM binding z-score [5]	PBM binding z-score [6]	PBM binding z-score [7]	PBM binding z-score [8]	PBM binding z-score [9]	PBM binding z-score [10]
CGTCTAAGGTCAGCAGGTCAGTGAAAGCGACGTG	6.71	4.48	0.785	3.61	0.0498	5.3	4.86	5.46	1.6	4.03
TCTCGGAGGACACGAAAGGGCAGAGCTCGACATC	0.131	0.581	-0.282	-0.082	-0.72	0.48	0.29	0.85	1.65	1.2
ATATGTAGGTTAGGGTCACTCAGAAAGTAGGGAA	4.33	3.26	0.67	3.89	1.47	5.51	7.42	6.49	3.96	6.11
ATCGAAAGGTCGTGAGGTGTGTATACAGAAAGGC	5.39	4.05	0.0507	3.03	0.423	4.94	3.6	3.97	1.61	2.81
GCTCGGAGGACAAGGTCACAGCTTTGTCCGTAGA	4.17	3.99	0.175	3.17	0.142	4.56	3.68	4.17	1.12	2.98
CGTCCAAGGTCATACGAGGTCAGTGAAGACAGAT	7.86	7.57	5.5	6.63	1.78	5.87	5.57	5.9	2.88	4.6
CGAACTAGGTCAAAGGACAGTGAGAGGCGACGTA	4.2	2.38	-0.449	1.41	-0.441	5.65	10.3	8.86	8	9.29
GATACAGGGTGAAGGCCAGAGTACGCGTATTGAT	-0.425	-0.357	-0.615	-0.42	-0.925	1.08	1.41	1.72	0.138	0.958
CCTTGCGGGTCACTGACAGGTTATAGCATTTGGA	4.69	3.74	0.0362	2.95	-0.459	5.05	5.18	4.76	1.63	3.47
ATCCAAAGGTCGAGGTGAGTATAGAGAAAGGGAA	4.69	4.08	0.242	3.36	0.755	4.91	4.74	4.86	1.7	3.57
CCTAGCAGGCCAGGTTCACTCAAGCATTTCGCTT	0.117	0.554	-0.238	0.666	-0.142	0.874	-0.212	-0.0179	-0.854	-0.512
GATCCAGGGTCAGCTAGAGGCCAGAGTATGGAAA	4.42	2.62	-0.925	2.36	-1.4	4.38	3.24	3.15	0.349	1.66
TCTCGGAGGACACGAAGGTCAGCGCTTTCCAGAG	1.84	1.77	0.379	1.68	-0.754	2.31	0.453	2.02	2.12	1.93
CAAACTAGGTCAAAGGACAGTGAAAGGCGACGTA	3.9	3.01	0.388	2.12	0.744	5.51	10.3	8.88	8.82	10.4
CTCGAAAGGTCGAGCTCAGGTGAGTATACCAAAC	5	3.57	-0.0751	3.02	-0.142	4.73	2.39	3.54	1.14	2.04
CCTTACAGGTCAAGGTTATAGCACGGGTGGTACG	6.13	4.73	2.02	3.5	1.18	5.2	4.94	4.89	1.9	3.82
CGTCCAAGGTCAGCAGGTCACTGAAAGCGACGTG	6.56	4.66	0.808	3.7	0.0267	5.5	5.54	5.5	1.58	4.01
CCTACTGGGCCACGAAAGGTAATTGATTCAGTGA	-0.128	-0.227	-0.337	-0.403	-0.777	1.1	1.63	1.38	-0.0637	0.669
CATACCGGGTCAGCTAGGCCAGAGTAGGGACGGC	2.5	1.78	-0.499	1.04	-0.0141	3.1	2.07	1.87	0.181	0.975
TAGCCTAGGTCAGATCGGGGCAGTATACGCTATA	3.05	1.42	-0.378	1.22	0.212	1.93	0.989	1.43	0.0966	0.842
CGAACTAGGTTACCAGGACAGTGAAGAGGTTGGA	-0.174	-0.0635	-0.296	-0.238	-0.499	2.53	3.94	3.65	0.924	2.52
CAAACTAGGTCAAAGGTCAAACTCGAGCCAACCA	8.63	7.62	6.78	7.4	3.51	7.76	14.1	11.6	13.3	13.7
CCAACTAGGTCATTGACAGGACAGTGAATAGTAA	4.34	3.06	0.961	2.18	0.671	3.92	5.95	5.66	2.77	5.03
ATATGTAGGTTAGGGTTATTCAGAAAGTAGGGAA	2.3	2.27	0.961	2.84	1.66	4.11	5.61	5.21	3.18	4.8
AGTCAAAGTTCATCTAGGTAACGAAAGATATGCT	6.43	5.78	4.68	3.86	1.83	5.26	7.04	6.66	3.55	5.72

Sequence	PBM binding z-score [1]	PBM binding z-score [2]	PBM binding z-score [3]	PBM binding z-score [4]	PBM binding z-score [5]	PBM binding z-score [6]	PBM binding z-score [7]	PBM binding z-score [8]	PBM binding z-score [9]	PBM binding z-score [10]
CCTCGGAGGTCAGAAGGTCAGAGCTGTCCGCTTT	5.84	4.89	1.19	3.83	0.259	4.92	3.38	5.24	1.27	3.92
CCTACTGGGCCAAAAAGGTAATTGATGCCGATAA	-0.234	-0.225	-0.561	-0.28	-0.84	0.543	0.593	1.19	-0.018	0.799
GCTAGTGGGTCAGTAAAAGGTCACACACCGGTCG	4.47	4.77	4.65	4.61	0.38	5.24	6.44	5.98	3.57	5.34
ATCGAATGGTCGTGAGGTGAGTATACAGAAAGGC	0.132	-0.131	-0.134	-0.373	-0.124	-0.301	0.654	-0.486	-0.0496	-0.425
CGAACTAGGACATCCAGGACAGTGAATACATTGA	0.00191	-0.483	0.0183	-0.213	-0.407	0.451	1.35	0.774	0.322	0.462
CGAACTAGGTCATAGGACAGTGAAAGGCGACGTA	3.51	2.47	0.169	1.66	-0.283	5.07	9.06	7.62	6.41	7.72
CCTACTGGGCCATTCAGAGGTCATTGATCATATG	2.92	4.32	6.45	3.73	0.365	3.82	2.59	3.24	0.818	2.26
ACTAGTTGTTCAGCTGAGGTCACACACAATTCGG	3.49	3.18	2.25	3.55	0.715	3.83	1.53	1.94	0.705	1.03
CGAACTAAGTCATTGACAGGACAGTGAATAGTAA	-0.324	-0.239	-0.0692	-0.347	-0.466	-0.0981	0.241	0.0844	-0.211	-0.239
CGAACTAGATCAAAGGACAGTGAAAGGCGACGTA	-0.658	-0.667	-0.396	-0.5	-0.637	1.77	3.32	4.89	2.76	4.58
CGTCCAAGGTCAACGCTAGGTCAGTGAAAGCATT	7.34	5.95	2.69	4.66	0.677	5.71	5.29	5.4	2.18	3.94
CTCCAAAGGTCGGTTGAGGTGAGTATACGGATAA	2.49	1.93	-0.152	1.71	-0.00126	2.95	1.01	1.64	0.12	0.875
ATATGTAGGTTAGGGGCATTCAGAAAGTAGGGAA	1.64	1.47	0.824	3.01	2.52	3.8	5.77	5.21	2.78	4.77
CGAACTAGGTCAAAGGACCGTGAAAGGCGACGTA	3.56	2.39	0.0544	1.48	-0.478	4.99	8.12	6.9	5.98	7.29
CGTCAACGTTCAACTAAGGTAACGTAAAGCACGC	0.828	0.246	0.102	0.277	0.346	0.566	0.682	0.178	-0.166	-0.0957
ATATGTAGGTTAGGGTCATTCGGAAAGTAGGGAA	5.03	4.43	1.22	4.4	1.67	5.83	7.56	6.42	4.48	6.36
CTCGAAAGGTCGTCCTCAGGTGAGTATACCAAAC	4.94	3.75	0.547	3.32	0.328	4.54	2.08	3.47	0.492	2.43
AGTCCAAGTTCACTAGGTAACGTAAGATTCAGCT	1.35	1.68	0.49	0.985	0.056	2.69	2.6	2.95	0.796	1.91
AGTCAAAGTTCATCTTGGTAACGTAAGATATGCT	6.87	5.48	5.97	4	2.25	4.58	6.07	6	3.31	5.53
ATATGCAGGTTAGGGTCATTCAGAAAGTAGGGAA	4.84	4.25	0.906	4.2	0.909	5.12	4.09	4.1	1.99	3.4
ATATGTAGGTTACGTCCGGGTCATTCAGGCTATG	2.37	4.62	1.21	3.12	0.722	4.6	5.86	5.24	2.88	4.48
CGAACTAGGTCAAACGACAGTGAAAGGCGACGTA	4.81	2.87	0.0143	2.12	0.102	5.14	8.27	6.9	5.2	7.3
CGTCAAAGTTCAAGGTTACGTAACAGAAAGCAGC	6.96	5.9	2.46	4.07	1.18	5.3	4.97	5.43	2.35	4.26
CCGACGGGGGCAGAAAGGTTACCATACCATCCGG	2.77	2.96	0.333	4.22	3.55	3.93	1.68	3.06	0.967	2.16
